The values below come from PubChem BioAssay AID1497 (Sanford-Burnham Center for Chemical Genomics, 2009).

The structures appear in SMILES notation. In all, about 93,000 compounds went through this assay and about 500 (0.54%) were called active. The entries come from a sample that favours actives as a whole. A number with no mark means an inactive call.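 Rule for the calls: active = primary inhibition of 50% or more at 10 µM, then 40% or more on retest; inactive = the rest.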

Chain of Integrin beta-2 (Homo sapiens) + Integrin alpha-M (Homo sapiens) (P05107 whole entry, looked up, other chains not shown): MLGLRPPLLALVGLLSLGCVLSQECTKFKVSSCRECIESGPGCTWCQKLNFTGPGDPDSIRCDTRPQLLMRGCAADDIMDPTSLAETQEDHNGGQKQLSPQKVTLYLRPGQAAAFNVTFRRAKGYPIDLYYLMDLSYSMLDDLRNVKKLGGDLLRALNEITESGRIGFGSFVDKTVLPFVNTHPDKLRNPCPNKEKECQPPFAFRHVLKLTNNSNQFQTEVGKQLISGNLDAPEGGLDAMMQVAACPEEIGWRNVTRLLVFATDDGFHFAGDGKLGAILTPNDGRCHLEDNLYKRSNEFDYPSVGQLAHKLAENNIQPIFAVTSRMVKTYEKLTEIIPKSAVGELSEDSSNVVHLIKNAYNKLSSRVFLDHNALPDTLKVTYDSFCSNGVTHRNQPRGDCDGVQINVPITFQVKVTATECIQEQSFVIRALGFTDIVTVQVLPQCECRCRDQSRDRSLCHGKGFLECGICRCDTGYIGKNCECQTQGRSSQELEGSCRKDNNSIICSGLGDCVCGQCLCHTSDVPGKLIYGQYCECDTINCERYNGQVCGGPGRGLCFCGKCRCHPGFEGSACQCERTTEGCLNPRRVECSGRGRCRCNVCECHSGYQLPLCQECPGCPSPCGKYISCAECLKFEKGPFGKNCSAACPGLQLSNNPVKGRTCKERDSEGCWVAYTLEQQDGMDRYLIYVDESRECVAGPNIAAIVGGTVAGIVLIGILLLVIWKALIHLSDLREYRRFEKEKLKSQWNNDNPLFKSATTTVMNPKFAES

The experiment has as its target Integrin beta-2 (Homo sapiens) + Integrin alpha-M (Homo sapiens) (UniProt P05107+P11215). The experiment is described as follows: inhibitors of CD11b/CD18 adhesion to fibrinogen, primary screen, K562 cells, luminescence (AID 1497). The conditions noted are these: ATPlite luminescence, at 10 µM, active compounds read high, Mn2+ added to activate the integrin.
Turning to `CCCCc1ccc(NC(=S)N2CCCC(CO)C2)cc1` (stereo not given), the inhibition was -5.8%. Then `Cc1cccc(-n2c(C)cc(/C=N\NC(=O)c3cccs3)c2C)c1`, with 37.3%; and `COc1ccc([N+](=O)[O-])cc1NC(=O)c1ccc(N(Cc2ccccc2C)S(C)(=O)=O)cc1`, with 4%. On to `COC(=O)c1ccc(NC(=O)CSc2nncc3ccc(OC)c(OC)c23)cc1`, for which the inhibition was -5.7%. With `O=C(OCc1ccc(Br)cc1)c1cccc(-c2nnc(-c3ccccc3)o2)c1` the figure was 6.5%; with `Cc1nc(CNS(=O)(=O)c2ccc(Oc3ccccc3)cc2)cs1`, 91.7% (active).

Consider `C=CCn1c(SCC(N)=O)nnc1-c1cc2c(s1)CCC(CC)C2` (stereo not given), for which the inhibition is 18.8%. Then `Cc1[nH]n(-c2cccc(Cl)c2)c(=O)c1-c1ccc(Cl)cc1`, with 94.7% (active).

Turning to `O=C(COC(=O)Cc1ccc(F)cc1)Nc1cc(S(=O)(=O)N2CCOCC2)ccc1N1CCCC1`, the inhibition was -0.6%. In the case of `Cc1ccc(C)c(NC(=O)C(OC(=O)c2ccc(C)s2)c2ccccc2)c1` (stereo not given), the inhibition is 16.7%.

Turning to `CN(C)S(=O)(=O)c1cccc(NC(=S)N/N=C/C(=O)c2ccccc2)c1`, the inhibition is 14%. Then `COC(=O)Cc1ccc(NC(=S)NCc2ccccc2)cc1`, with 0.4%; and `CCCn1c(SCC(=O)Nc2ccc(C)c(S(=O)(=O)N3CCOCC3)c2)n[nH]c1=O`, with -10.9%; and `Cc1cc(C)c(NC(=O)c2oc3ccccc3c2COc2ccccc2)c(C)c1`, with -5.4%.

`O=C(N/N=C/c1cccc([N+](=O)[O-])c1)C1CC(=O)N(c2ccc(Br)cc2)C1` (stereo not given): the inhibition is -4.8%.

`COc1ccc(Cl)cc1NC(=O)[C@@H]1CCCN1C(=O)c1cccs1`: the inhibition is -14.3%. Consider `CCc1c(C)sc(NC(=O)c2ccc(Br)o2)c1C(=O)OC`, for which the inhibition is 6.5%. With `CCOC(=O)c1cc2ccccc2nc1C` the figure was -6.1%; with `Cn1c(CN2CCOCC2)nc2cc(NC(=O)c3ccc(Cl)cc3)ccc21`, 87.2% (active); with `C/C(=N\NC(=O)CCn1nc(C)cc1C)C(C)(C)C`, 1%. On to `O=C(Nc1cccc(F)c1)c1coc(=O)c(Br)c1`, for which the inhibition was -10.2%. With `OC(COCC1COc2ccccc2O1)CN1CCN(c2ccc(F)cc2)CC1` (stereo not given) the figure was -1.1%; with `C/C(=N\NS(=O)(=O)c1ccc(Cl)cc1)c1ccc(NC(=O)c2ccco2)cc1`, -3.6%. With `CN(Cc1cccs1)C(=O)Cc1c[nH]c2ccccc12` the figure was -17.9%; with `CCOc1cccc(C(=O)Nc2cccnc2)c1`, -2.2%. With `CC(C)Nc1nnc(SCC(=O)/C=C2\N(C)c3ccccc3C2(C)C)s1` the figure was 21.6%. In the case of `Cc1ccc(NC(=S)N2CCN(c3ncccn3)CC2)cc1C`, the inhibition is -4.4%. With `CC(=O)N1C(C)c2ccccc2C(C)(C)CC12CCCCC2` (stereo not given) the figure was -35.8%; with `CC1(c2cccc([N+](=O)[O-])c2)CC(C)(C)N(C(=O)c2ccccc2)c2ccccc21` (stereo not given), 12.3%.

With `Nc1nnc(SCC(=O)Nc2ccc3nc(SCC(=O)Nc4ccccc4)sc3c2)s1`, the inhibition is 74%.

`COC(=O)c1cc(Cl)c(NC(=O)c2ccco2)cc1OC`: the inhibition was -6%. With `Cc1cc(Br)ccc1SCC(=O)OCC(=O)NCc1ccc2c(c1)OCO2` the figure was 10.7%; with `CCCCCCCCC(=O)NCCOc1ccccc1`, 2.8%; with `O=C(Cn1cnc2ccccc21)N/N=C/c1ccco1`, 10.1%. Turning to `Cc1ccc(-c2nn(-c3ccccc3)cc2C(=O)Nc2cccc(S(=O)(=O)N3CCOCC3)c2)cc1`, the inhibition is -5.6%. Then `Cc1c(C(=O)NCCN2C(=O)S/C(=C\c3cccs3)C2=O)cccc1[N+](=O)[O-]`, with 7%; and `CCN(/N=C/c1ccc(N(C)C)cc1)c1nc2ccccc2[nH]1`, with 15%; and `CCOC(=O)CSC1=C(C#N)C(c2sccc2C)CC(=O)N1` (stereo not given), with 56.1% (active). Take `Cc1ccc(NC(=S)NC(=O)/C=C/c2ccc(Cl)cc2)cc1`: the inhibition is 7.2%. With `Oc1c(Br)cccc1/C=N/Nc1c(F)c(F)c(F)c(F)c1F` the figure was 99.8%; with `N#C/C(=C/c1cccc([N+](=O)[O-])c1)c1nnc2n1CCCCC2`, 2.5%. Then `CCOC(=O)c1sc(NC(=O)CSc2ncccn2)c(C#N)c1C`, with -4.4%; and `COc1ccc(OC)c(/C=C/C(=O)OCC(=O)Nc2ccc3c(c2)OCCO3)c1`, with 24.4%; and `O=C(CSc1ccc(C(F)(F)F)cc1[N+](=O)[O-])NCCOc1ccccc1`, with -6%. With `Cc1[nH]c2ccccc2c1/C=N/NC(=O)CNC(=O)c1ccc2c(c1)OCO2` the figure was -16%.

On to `O=C(CSc1nc2ccccc2c(=O)n1CCCO)N1CCc2ccccc21`, for which the inhibition was 21.1%.

As to `Cc1cc2ncn(CCCCOc3ccccc3)c2cc1C`, the inhibition is 63.9% (active). Take `Cc1c(Br)c([N+](=O)[O-])nn1CC(=O)Nc1sc2c(c1C(=O)OC(C)C)CCC(C)C2` (stereo not given): the inhibition was -9.3%. With `COCCCNC(=O)Cn1cc(/C=C(\C#N)C(=O)N2CCN(c3ccccc3)CC2)c2ccccc21` the figure was 21.8%; with `COC(=O)C(NC(=O)c1ccc(OC)cc1)(Nc1ncc(S(=O)(=O)c2ccc([N+](=O)[O-])cc2)s1)C(F)(F)F` (stereo not given), 47.7%; with `CSCC[C@H](NC(=O)OC(C)(C)C)C(=O)N/N=C/c1cc2ccc(C)cc2nc1Cl`, 23.4%. For the molecule `O=C(Nc1ccccc1)c1cccnc1Nc1ccccc1`, the inhibition was -10.2%. For the molecule `Cc1ccc(C2CC(=O)NC(SCC(=O)OCc3ccccc3)=C2C#N)o1` (stereo not given), the inhibition is 29.9%. With `CC(=O)N1CCN(C(=O)c2cccc(S(=O)(=O)Nc3ccc(C)cc3)c2)CC1` the figure was -4.1%; with `Cc1ccc(-n2c(C)cc(C(=O)CSc3nnc4ccccn34)c2C)cc1`, 23.4%. Then `COc1ccc(C2c3c(C)nn(-c4ccccc4)c3NC(=O)N2c2ccccc2)cc1` (stereo not given), with 2.6%; and `Cc1ccc(NC(=O)c2sc3nc(N)c(C#N)cc3c2N)cc1`, with 10.7%. On to `N#CCOc1ccc(C2=NO[C@@H]3[C@@H]4C[C@@H]([C@H]5C(=O)N(c6ccc7c(c6)OCO7)C(=O)[C@@H]45)[C@H]23)cc1`, for which the inhibition is -2%. Then `CCCCCC(=O)Nc1ccc2oc(-c3ccncc3)nc2c1`, with -1.9%. With `COc1ccc(/C=C2/C(=O)OCc3cc(OC)c(OC)cc32)c(OC)c1` the figure was 0.8%.
